The nature of test [1]: Viability qHTS for spleen associated tyrosine kinase inhibitor (SYKi) naive MV4-11 cells (AID 1963823). Further: nearly all actives have a fitted effect of over 40% in size. A digest of the protocol:
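Cells: MV4-11, SYK inhibitor naive, 500 per well. Treatment: library compounds, 72 hr, 37 C, 5% CO2. Read-out: CellTiter-Glo luminescence after 10 min RT.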
(Quantitative high-throughput screening tests each substance at several concentrations.)

Test [2] can be described thus: Viability qHTS for spleen associated tyrosine kinase inhibitor (SYKi) drug resistant MV4-11 cells (AID 1963824). Further: nearly all actives have a fitted effect of over 35% in size. The method in brief:
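SYK-inhibitor-resistant MV4-11 AML cells were seeded at 500 per well onto compound and cultured 72 hours (37 °C, 5% CO2). CellTiter-Glo was then added, and after 10 min at room temperature, luminescence gave viability.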

Inconclusive results are not listed. A number with no mark means an inactive call. Active and inactive are the calls of the source. The call rests on the fitted dose curve; in most records, active means well fitted cell-killing curve with a large enough effect; inconclusive means small, poorly fitted or top-dose-only effect, or effect the other way; inactive means no such curve, though single readings can be large or run the other way.
Potency means the concentration at half of the fitted maximal effect.

As for `O=S(=O)(NC1CCNCC1)c1cc(S(=O)(=O)c2ccccc2)ccc1C(F)(F)F`, the Potency entry in test [1] and in test [2] was “inactive” each time.
In the case of `COc1cc(O)c2c(c1)C1=CC(O)C(O)CC1(C)OC2=O` (centres undefined), the Potency entry in test [1] and in test [2] was “inactive” in each case.
With `COc1cc([C@H]2OC[C@@H]3[C@@H](c4ccc(O[C@@H]5O[C@H](CO)[C@@H](O)[C@H](O)[C@H]5O)c(OC)c4)OC[C@]23O)ccc1O`, the Potency entry in test [1] and in test [2] was “inactive” each time.
Take `CC(=O)O[C@H]1[C@H](OC(=O)C(C)C)[C@]2(C)OC3(CC[C@]2(C)[C@H]2CCC[C@]4(CO4)[C@]12C)COC(=O)C3` (some centres undefined): the Potency entry in test [1] and in test [2] was “inactive” throughout.
For the compound `C/C=C(\C)[C@@H]1C(C)=C[C@@H]2[C@H]([C@@H]1/C=C/C=C/C(=O)O)[C@@H](C)CC[C@@H]2O`, the Potency in test [1] is 6.4 µM (active); in test [2], 3.6 µM (active).
Take `CC(O)/C=C/C1(O)C(C)C(O)C(O[C@@H]2O[C@H](CO)[C@@H](O)[C@H](O)[C@H]2O)CC1(C)C` (some centres undefined): the Potency result in test [1] and in test [2] was “inactive” each time.
Regarding `CC(C)(O)C1CC=C(C(=O)OC[C@H]2O[C@@H](Oc3cc(C(=O)O)cc(O)c3O)[C@H](O)[C@@H](O)[C@@H]2O)CC1` (some centres undefined), the Potency entry in test [1] and in test [2] was “inactive” in each case.
Turning to `CC(=O)O[C@@H](C[C@@H]1C=C(C)C(=O)O1)[C@H](C)[C@H]1CCC2[C@@]3(C)CC[C@H](O[C@@H]4O[C@H](CO)[C@@H](O)[C@H](O)[C@H]4O[C@@H]4O[C@@H](C)[C@H](O)[C@@H](O)[C@H]4O)C(C)(C)C3CC[C@@]2(C)[C@@]12COC(=O)C2` (some centres undefined), in test [1], the viability (% of control) was 81.6% [at 9.25 µM]. Besides, the viability, % of control in test [2] was 89.9% [at 9.25 µM].
On to `NC1CCCCN(c2c(F)cc3c(=O)c(C(=O)O)cn(C4CC4)c3c2Cl)C1` (centres undefined), for which the Potency entry in test [1] and in test [2] was “inactive” throughout.
For the compound `COC1=CC(=O)O[C@@H](CCc2ccccc2)[C@@H]1O`, the Potency entry in test [1] and in test [2] was “inactive” throughout.
In the case of `Cc1cc(C)c(S(=O)(=O)N(Cc2ccc(-c3cccc(S(C)(=O)=O)c3)cc2)Cc2ccc(C(F)(F)F)o2)c(C)c1`, the Potency entry in test [1] is “inactive”. Besides, the Potency in test [2] is 0.0461 µM (active).
Turning to `Nc1ccc(-c2cnc(N)c(-c3ccc(Cl)cc3)c2)cn1`, the Potency in test [1] was 5.8 µM (active); in test [2], 8.2 µM (active).
For the compound `O=C(O)/C=C/c1ccc(O)c(O[C@@H]2O[C@H](CO)[C@@H](O)[C@H](O)[C@H]2O)c1`, the Potency entry in test [1] and in test [2] was “inactive” throughout.
In the case of `CCOc1ncc(S(=O)(=O)N2CCN(CC)CC2)cc1-c1nc2c(CC)n(CCOC)nc2c(=O)[nH]1`, the Potency entry in test [1] and in test [2] was “inactive” in each case.
As to `O=C1NC(=O)C(c2cn3c4c(cccc24)CCC3)C1c1c[nH]c2ccccc12` (centres undefined), the Potency in test [1] and in test [2] was 0.92 µM (active) in each case.
On to `Cc1ccc(C(=O)Nc2noc3ccccc23)cc1`, for which, in test [1], the Potency result is “inactive”. For the same compound, the Potency in test [2] was 10.3 µM (active).
For the compound `CC(C)CC(=O)c1c(O)cc2c(c1O)C(CC(C)C)C1=C(O2)C(C)(C)C(=O)C(C)(C)C1=O` (centres undefined), the Potency in test [1] and in test [2] was 8.93 µM (active) throughout.
As to `CC(C)C[C@H](NC(=O)[C@@H]1O[C@H]1C(=O)O)C(=O)NCCCCN=C(N)N`, the Potency entry in test [1] and in test [2] was “inactive” in each case.
Take `C=C[C@@]12COC(=O)C(=C)[C@@H]1[C@@H](O)[C@H](C(=C)C(=O)OC)[C@@H](O)C2`: the Potency entry in test [1] and in test [2] was “inactive” each time.
Turning to `C/C=C(/COC(=O)/C(C)=C/C)C(=O)OC(CC)c1ccc(OC)c(OC)c1` (centres undefined), the Potency result in test [1] and in test [2] was “inactive” throughout.
As for `COc1cc2c(cc1O)CC(O)(CO)C(CO)C2c1ccc(OC2OC(CO)C(O)C(O)C2O)c(OC)c1` (centres undefined), the Potency entry in test [1] and in test [2] was “inactive” each time.
Regarding `Cc1cc(-c2nc(C(=O)Nc3cn(C4CCOCC4)nc3C(N)=O)co2)ccn1`, the Potency was 0.0461 µM (active) in test [1] and 0.146 µM (active) in test [2].
Taken in the same sequence, the figures for `COc1c(O)cc2c(c1O)C(=O)O[C@H](C)[C@H]2O` were “inactive” and “inactive”.
In the case of `CN1CCN(Cc2ccc(-c3cnc4[nH]cc(-c5ccc6[nH]ccc6c5)c4c3)cc2)CC1`, the Potency was 0.082 µM (active) in test [1] and 0.146 µM (active) in test [2].
Taken in the same sequence, the figures for `C=CC(C)(C)O[C@@H]1O[C@H](CO[C@@H]2OC[C@](O)(CO)[C@H]2O)[C@@H](O)[C@H](O)[C@H]1O` were “inactive” and “inactive”.
For `C[C@@H]1O[C@@H](O[C@H]2[C@H](O[C@H]3[C@H](O[C@H]4CC[C@@]5(C)C(CC[C@]6(C)C5CC=C5[C@@H]7CC(C)(C(=O)O)C[C@@H](O)[C@]7(C)CC[C@]56C)[C@@]4(C)CO)O[C@H](C(=O)O)[C@@H](O)[C@@H]3O)O[C@H](CO)[C@H](O)[C@@H]2O)[C@H](O)[C@H](O)[C@H]1O` (some centres undefined), the viability (% of control) in test [1] was 58.7% [at 9.25 µM]. The viability, % of control in test [2] was 77.5% [at 9.25 µM].
For the compound `CC1(C)CC2C3=CCC4C5(C)CCC(OC6OC(C(=O)O)C(O)C(O)C6OC6OC(CO)C(O)C(O)C6OC6OC(CO)C(O)C(O)C6O)C(C)(CO)C5CCC4(C)C3(C)CCC2(C)C(OC2OCC(O)C(OC3OC(CO)C(O)C(O)C3O)C2O)C1O` (centres undefined), in test [1], the viability (% of control) is 96.2% [at 9.25 µM]. Besides, the viability, % of control in test [2] was 112% [at 9.25 µM].

Values taken from PubChem BioAssay (NCATS).
